This is an account of results in PubChem BioAssay AID504850 (National Center for Advancing Translational Sciences (NCATS), 2011).

Hit rate of the full screen: of about 2,300 compounds, about 1,200 (52%) were called active. Another 34% or so got no clear call; they are omitted. So high a share suggests a set chosen from earlier hits. The list shows a part of the results. Values without a mark were called inactive. Calls come from the whole dose curve; as a rule, active = well fitted inhibition curve with a large enough effect; inconclusive = small, poorly fitted or top-dose-only effect, or effect the other way; inactive = no such curve, though single readings can be large or run the other way.
% is set by controls: 0 for no effect and ±100 for the full control effect; potency is the fitted concentration of half-maximal effect.

A short description of this test: Confirmation screen for delayed death inhibitors of the malarial parasite plastid, 48 hour incubation. Note: nearly all actives have a fitted effect of over 65% in size. Particulars: P. falciparum-infected erythrocytes, luciferase growth; series mostly up to 28.7 µM; activity change, negative = inhibition: at the top concentration. The procedure, abridged: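 Single-generation (48 h, 37 C) exposure of integrated firefly luciferase-reporter P. falciparum in red cells, 0.1% parasitemia at 2% hematocrit, Albumax-supplemented RPMI. Falling luciferase signal marks parasite growth inhibition.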
For `COc1cc([N+](=O)[O-])c(OC)cc1SCc1n[nH]c(=S)n1-c1ccc(F)cc1`, the Potency was 14.1 µM (active).

In the case of `C[C@@H]1CCC2[C@@H](C)[C@@H](O)O[C@@H]3O[C@@]4(C)CC[C@@H]1[C@@]23OO4` (some centres not stated), the Potency is 0.0251 µM (active).

Consider `O=C1/C(=C/c2ccccc2F)SC(=S)N1CC(=O)N1CCCCC1c1cccnc1` (configuration not stated), for which the Potency was 14.1 µM (active).

With `CCOc1cccc2sc(NC(=O)CCS(=O)(=O)c3ccccc3)nc12`, the Potency is 11.2 µM (active).

With `O=C(c1ccc(OC2CCN(Cc3ccccc3OC(F)F)CC2)cc1)N1CCCC1`, the Potency was 2.24 µM (active).

Take `Cc1ccc(NC(=O)c2cc(S(=O)(=O)N3CCc4ccccc43)cn2C)cc1`: the Potency was 11.2 µM (active).

`Cc1cc(C(=O)N2CCCC(N3CCN(c4cccc(C(F)(F)F)c4)CC3)C2)c(C)o1` (configuration not stated): the Potency is 12.6 µM (active).

In the case of `COc1ccc([N+](=O)[O-])c(S(=O)(=O)c2ccccc2)n1`, the “activity change, negative = inhibition” value is -55.2%.

As to `CC(CCc1ccccc1)NC(=O)COC(=O)c1ccc(S(C)(=O)=O)c([N+](=O)[O-])c1` (configuration not stated), the “activity change, negative = inhibition” value was -31.9%.

Consider `COc1ccccc1NC(=O)c1ccc(S(=O)(=O)NCc2ccco2)cc1`, for which the “activity change, negative = inhibition” value is -9.3%.

In the case of `O=C(Nc1ccc(N2CCOCC2)c(Cl)c1)c1cc2ccccc2o1`, the Potency is 2.51 µM (active).

As for `COc1ccc(CN2CCC(Oc3ccc(C(=O)NCc4ccccn4)cc3)CC2)c(F)c1`, the Potency was 12.6 µM (active).

For `O=C(C[n+]1cc(Br)cc2ccccc21)c1ccccc1`, the Potency was 10 µM (active).

For `CS(=O)(=O)N1CCN(c2ccc(NC(=O)c3ccc([N+](=O)[O-])o3)cc2)CC1`, the Potency was 11.2 µM (active).

For `CC(C)(C)OC(=O)CNC(=O)c1[nH]cnc1C(=O)NC1CCN(C(=O)OC(C)(C)C)CC1`, the Potency is 14.1 µM (active).

In the case of `CCOc1ccc(-n2c(N)c(-c3nc4ccccc4n3C)c3nc4ccccc4nc32)cc1`, the Potency was 3.98 µM (active).

On to `O=C(NCCCN1CCCC1)c1ccc2c(c1)N(Cc1ccccc1F)C(=O)c1ccccc1S2=O` (configuration not stated), for which the Potency was 12.6 µM (active).

Regarding `Cc1ccc(NC(=O)c2cc(C(C)(C)C)nn2Cc2ccccc2)cc1`, the Potency is 11.2 µM (active).

Consider `O=C(Nc1ccc(N2CCN(C(=O)c3ccco3)CC2)cc1)c1ccc(F)cc1`, for which the Potency is 11.2 µM (active).

Consider `CCCNC(=O)c1ccc(S(=O)(=O)c2ccc(OC)cc2)c([N+](=O)[O-])c1`, for which the Potency was 7.94 µM (active).

In the case of `CC1(C)COC(/C=C/c2cccc([N+](=O)[O-])c2)=N1`, the Potency is 14.1 µM (active).

Take `C#CCn1c(S(=O)(=O)Cc2ccc(F)cc2)nc(-c2ccccc2)c1-c1ccccc1`: the Potency was 14.1 µM (active).

With `COc1cc(C2Oc3ccccc3C=C2[N+](=O)[O-])cc(OC)c1OC` (configuration not stated), the Potency was 14.1 µM (active).

As for `CCc1nc(SCC(=O)Nc2ccccc2OC)c2c(C)c(C)sc2n1`, the Potency was 12.6 µM (active).

Consider `O=C(CNC(=O)c1cccc(F)c1)N/N=C/c1ccc([N+](=O)[O-])s1`, for which the Potency is 11.2 µM (active).

Regarding `N=C(N)c1ccc(/C=C/c2ccc(C(=N)N)cc2O)cc1`, the Potency is 0.708 µM (active).

Turning to `C=CCNC(=O)c1onc(CSc2cccc3ccccc23)c1C(=O)O`, the “activity change, negative = inhibition” value was 13.7%.

`CC(=O)c1ccc(N/N=C(/C(N)=O)C2=NC(C)(C)Cc3ccccc32)cc1`: the Potency is 7.08 µM (active).

For `CC(=O)c1ccc(NC(=S)Nc2ccc3cn[nH]c3c2)cc1`, the “activity change, negative = inhibition” value is 5.49%.

In the case of `COc1cccc(NC(=O)C2CCN(S(=O)(=O)c3ccc4[nH]c(=O)oc4c3)CC2)c1`, the “activity change, negative = inhibition” value is -27.8%.

In the case of `COc1ccc(NC(=O)[C@H](Cc2c[nH]c3ccccc23)NC(=O)[C@@H]2Cc3ccccc3CN2)cc1`, the Potency was 7.94 µM (active).

Take `Cc1ccc(Cl)cc1N1CCN(Cc2nc3c(c(=O)[nH]c(=O)n3C)n2CCc2ccccc2)CC1`: the Potency is 7.08 µM (active).

With `N=c1c2c(n(Cc3ccc(Cl)cc3)c3c1CCC3)CCC2`, the Potency is 0.562 µM (active).

In the case of `CN(C)c1cc[n+](Cc2c(Cl)cccc2Cl)cc1`, the Potency was 2.24 µM (active).

For the compound `C=CCNC(=O)c1onc(CSc2ccc(C)c(C)c2)c1C(=O)O`, the “activity change, negative = inhibition” value was -3.94%.

Take `COc1ccc([N+](=O)[O-])c(S(=O)(=O)c2ccc(Cl)cc2)n1`: the “activity change, negative = inhibition” value is -12.9%.

Take `O=C(/C=C/c1cccnc1)c1ccc(O)cc1`: the Potency was 15.8 µM (active).

For the compound `Cc1cccc(N(Cc2ccccc2)C(=O)CN2C(=O)NC3(CCCCC3C)C2=O)c1` (configuration not stated), the Potency was 12.6 µM (active).

As for `O=C(CCN1C(=O)/C(=C\c2ccc(F)cc2)SC1=S)Nc1ccccc1`, the “activity change, negative = inhibition” value was 7.17%.

Regarding `Cc1cc(Sc2nnc(/N=C/N(C)C)s2)c2ccccc2n1`, the Potency was 10 µM (active).

As to `CN1CCN(C(=O)c2cc(COc3c(F)cccc3F)on2)CC1c1ccccc1` (configuration not stated), the “activity change, negative = inhibition” value is -15.8%.

Consider `COc1ccc(NC(=O)CN(c2ccc(F)cc2)S(=O)(=O)c2ccccc2)c(OC)c1`, for which the Potency is 15.8 µM (active).

In the case of `CCCCNC(=O)c1ccc(CS(=O)(=O)c2cccc(C(F)(F)F)c2)o1`, the “activity change, negative = inhibition” value is -12.9%.

For `COc1cccc(/C=C2\SC(=S)N(CCC(=O)N3CCCCC3CCO)C2=O)c1` (configuration not stated), the Potency was 10 µM (active).

For `N=C(N)c1ccc(OCCCCCOc2ccc(C(=N)N)cc2)cc1`, the Potency is 1 µM (active).

For the compound `COc1ccc(/C=N/NC(=O)c2cc(-c3ccccc3)nc3ccccc23)cc1O`, the “activity change, negative = inhibition” value was -17.6%.

Consider `Fc1ccc2cnc(-c3ccccc3)c(-c3ccc(C(F)(F)F)cc3)c2c1`, for which the Potency was 15.8 µM (active).

On to `CCN(CC)c1ccc(/C=N/NC(=S)NC)c(O)c1`, for which the Potency is 10 µM (active).

Consider `O=C(Cn1c(=O)sc2ccccc21)Nc1nc2c(s1)CCCC2`, for which the “activity change, negative = inhibition” value was 10%.

With `Cc1ccc(-c2nn(-c3ccccc3)cc2CC(=S)N2CCOCC2)cc1`, the Potency was 14.1 µM (active).

As to `CCOC(=O)c1c(S(=O)(=O)NCC(=O)Nc2cccc(C)c2C)c(C)n(C)c1C`, the “activity change, negative = inhibition” value is -28.7%.

With `N#Cc1c(SCC(=O)Nc2ccc(C(F)(F)F)cc2)sc2c(O)cc(=O)[nH]c12`, the Potency was 0.316 µM (active).

For the compound `COc1ccc2[nH]cc(CCCN3C(=O)c4ccccc4C3=O)c2c1`, the “activity change, negative = inhibition” value is -25.1%.

Consider `COc1ccc2c(c1)c(C(=O)N/N=C/c1ccc(OC)c(OC)c1)c(C)n2C`, for which the Potency was 10 µM (active).

Consider `CC(=O)c1ccc(NC(=O)C2Cc3ccccc3CN2C(=O)c2ccccc2)cc1` (configuration not stated), for which the Potency is 14.1 µM (active).

Take `O=C(c1cccs1)N1CCC(c2nc3c(nnn3Cc3c(Cl)cccc3Cl)c(=O)[nH]2)CC1`: the Potency was 7.94 µM (active).

With `COc1ccc(-c2cc(C(=O)N/N=C/c3sccc3C)c3ccccc3n2)c(OC)c1`, the Potency was 12.6 µM (active).

On to `O=S(=O)(c1ccc(OCC(O)CN2CCN(c3ccc(F)cc3)CC2)cc1)N1CCOCC1` (configuration not stated), for which the Potency was 11.2 µM (active).

Consider `O=C(COC(=O)c1c2c(nc3ccccc13)CCN(Cc1ccccc1)C2)Nc1c(F)cccc1F`, for which the Potency is 6.31 µM (active).

Consider `COc1ccc(-c2cc(CNC(=O)CCl)on2)cc1`, for which the Potency is 1.58 µM (active).

In the case of `COc1ccc(N2CCc3c(C)nc4c(OC)cc(OC)cc4c32)c(OC)c1`, the Potency was 11.2 µM (active).

In the case of `Cn1nnnc1Sc1ncnc2scc(-c3cccs3)c12`, the Potency was 12.6 µM (active).

For `CC(=O)Oc1ccc(-c2csc(Nc3cccnc3)n2)cc1`, the “activity change, negative = inhibition” value is 11%.

With `CCOc1c(Cl)cc(C(=O)Nc2ccccc2C(=O)O)cc1Cl`, the “activity change, negative = inhibition” value was -9.43%.

For the compound `O=C(Nc1ccccc1)N1CCC(O)(c2cccc(C(F)(F)F)c2)CC1`, the Potency is 11.2 µM (active).

Consider `CC1(C)CC(=O)c2sc(NC(=O)CCS(=O)(=O)c3ccccc3)nc2C1`, for which the “activity change, negative = inhibition” value is -29.9%.

As to `O=C(NCCCn1ccnc1)C(=O)NCC1OCCN1S(=O)(=O)c1ccc(F)cc1` (configuration not stated), the “activity change, negative = inhibition” value is -13.4%.

For the compound `Cc1ccc(C(=O)NCC(=O)NCCCc2ccccc2)s1`, the “activity change, negative = inhibition” value is -8.96%.

Take `Cc1ccc2c(c1)cc(C(=O)NCc1ccccc1)n2C`: the “activity change, negative = inhibition” value was -7.89%.

For `CCN(CC)c1ccc(/C=N/Nc2nc3ccccc3[nH]2)cc1`, the Potency was 2.82 µM (active).

Take `CC(=O)Nc1sc2c(c1-c1nc3ccccc3s1)CCN(C(C)C)C2`: the Potency was 4.47 µM (active).

As for `O=S(=O)(CC(CN1CCCCC1)N1CCCCC1)c1ccccc1` (configuration not stated), the Potency is 11.2 µM (active).

Turning to `O=S1(=O)C=C(Sc2nnc(-c3ccccc3)o2)c2ccccc21`, the Potency is 12.6 µM (active).

For `Cc1cc(=O)n2nc(N3CCC(C(=O)NCc4ccc(Cl)cc4)CC3)sc2n1`, the Potency was 12.6 µM (active).

On to `CC(C)CC1c2[nH]c3ccccc3c2CCN1CCCn1cccn1` (configuration not stated), for which the Potency was 12.6 µM (active).

Regarding `COc1cc(OC)cc(C(=O)Nc2ccc3c(c2)CCCN3C(=O)c2cccs2)c1`, the Potency is 12.6 µM (active).

As to `CCc1c(C)nc2nc(SCc3ccccc3Cl)[nH]n2c1=O`, the “activity change, negative = inhibition” value was -18.3%.

Turning to `CC(C)=N/N=C1/NC(=O)C(Cc2ccccc2)S1` (configuration not stated), the Potency is 11.2 µM (active).

`CCCCCCCCCC[n+]1cccc2c3ccccc3ccc21`: the Potency is 0.891 µM (active).

Regarding `C=CCN1C(=O)[C@@H]2Cc3c([nH]c4ccccc34)C(c3ccc(O)cc3)N2C1=S` (some centres not stated), the Potency was 12.6 µM (active).

Consider `CCOC(=O)c1ccc(Nc2nc(=O)c3cccnc3s2)cc1`, for which the “activity change, negative = inhibition” value is 8.09%.

With `COc1ccc(CC(=O)NNC(=O)CN(C)S(=O)(=O)c2ccc(Cl)cc2)cc1OC`, the “activity change, negative = inhibition” value was -28.2%.

As for `Cc1ccc(-n2ncc3c(SCc4ccccn4)ncnc32)c(C)c1`, the Potency is 12.6 µM (active).

Consider `Cc1ccc(S(=O)(=O)N(C)C)cc1NC(=O)c1cncc(Br)c1`, for which the Potency was 8.91 µM (active).

`COc1ccccc1Nc1nnc(SCC(=O)Nc2nc(-c3ccc(F)cc3)cs2)s1`: the Potency is 11.2 µM (active).

Regarding `Cc1cc(=O)n2nc(N3CCC(C(=O)NCCc4ccc(Cl)cc4)CC3)sc2n1`, the Potency is 12.6 µM (active).

Take `CCOC(=O)c1c(-c2ccc(-c3ccccc3)cc2)csc1NC(=O)c1cccc(N2C(=O)CCC2=O)c1`: the Potency is 5.01 µM (active).

As for `CCOC(=O)c1c(NC(=S)N2CCCCC2)sc2c1CCN(C(=O)OCC)C2`, the Potency was 5.62 µM (active).

With `O=C(c1ccsc1)N1CCCC(N2CCN(c3cccc(C(F)(F)F)c3)CC2)C1` (configuration not stated), the Potency was 14.1 µM (active).

Consider `CCN(CC)CCn1c2c(c(SCC(=O)Nc3nc4ccccc4s3)nc1=O)CCCC2`, for which the Potency was 7.08 µM (active).

For `COc1ccccc1OCC(=O)NNc1c2ccccc2nc2ccccc12`, the Potency was 10 µM (active).

For `CCC(=O)c1ccc(N2CCN(C(=O)c3cc([N+](=O)[O-])ccc3N3CCN(C)CC3)CC2)c(F)c1`, the Potency is 10 µM (active).
